# Source: PubChem BioAssay (Tox21)
# Inconclusive results are not listed. Unmarked numbers belong to inactive results. Active and inactive are the calls of the source. Calls follow the shape of the full dose curve.
# Test: qHTS assay for small molecule agonists of the p53 signaling pathway (AID 651631); also: nearly all actives have a fitted effect of over 15% in size
# Details: HCT-116 p53RE-bla reporter, beta-lactamase FRET ratio, 16 h; series mostly up to 73.3 µM; activation: at the top concentration
# How it was run: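 HCT-116 p53RE-bla reporter line, 16 h compound treatment at 37 °C, then fluorescence after 2 h with B/G FRET substrate.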
# % is scaled to controls: 0 for no effect and ±100 for the full control effect; potency is read from the fitted curve at half-maximal effect.
SMILES,activation,Potency
C=C(C)C(=O)OC(C)C,-4.49%,
OCC1CC2CC1C1CCC(CO)C21 (stereo not drawn),-2.03%,
CCCCCCCCN(C)C,-1.94%,
CC[C@H](C)[C@H](N)C(=O)O,0.579%,
CCN(CC)CCc1nc(-c2ccccc2)no1,1.29% [at 34.7 µM],
CCCCCCCCCCCCCCCC(=O)OC/C=C(C)/C=C/C=C(C)/C=C/C1=C(C)CCCC1(C)C,,inactive
CCOC(=O)CC(=O)c1cc(F)c(Cl)nc1Cl,-4.46% [at 95.1 µM],
CC(=O)O[C@H]1C[C@@H]2CC[C@@H]3[C@H](CC[C@@]4(C)[C@H]3C[C@H]([N+]3(C)CCCCC3)[C@@H]4OC(C)=O)[C@@]2(C)C[C@@H]1N1CCCCC1,-3.4%,
Cc1ccc(C)o1,-6.01% [at 95.1 µM],
CC(C)CCCC(C)CCO (stereo not drawn),4.71%,
COc1ccc2[nH]c(S(=O)Cc3ncc(C)c(OC)c3C)nc2n1 (stereo not drawn),-6.05%,
NC(=S)N/N=C/c1cccnc1,-3.51%,
CC(C)c1ccccc1C(C)C,-1.88%,
NCc1ccccc1,3.1%,
CC(C)(C)c1ccc(S)cc1,-1.5%,
CNS(=O)(=O)Cc1ccc2[nH]cc(CCN(C)C)c2c1,0.768%,
COc1ccccc1OC(=O)Oc1ccccc1OC,4.28%,
Cc1c(Cn2ccnc2)c2ccccc2n1CCC(=O)O,-2.56%,
O=[N+]([O-])c1cc[n+]([O-])cc1,-6.26%,

SMILES,activation,Potency
CCOc1cc(OCC)c(C(=O)CCC(=O)O)cc1OCC,-3.45%,
O=S(=O)(O)c1ccc(O)c2ncccc12,-1.64%,
CC[C@]12CCCN3CCc4c(n(c5ccccc45)C(=O)C1)[C@@H]32,,2.54 µM (active)
CC(C)(C)C(=O)OCOP(=O)(COCCn1cnc2c(N)ncnc21)OCOC(=O)C(C)(C)C,-2.42%,
N#CCc1cccc(C(F)(F)F)c1,-0.618%,
O=C=NC1CCC(CC2CCC(N=C=O)CC2)CC1 (stereo not drawn),-3.19%,
Cc1cc(NC(=O)C(=O)O)cc(C)c1Oc1ccc(O)c2c1CCC2,1.74%,
CC(C)CC=O,-2.34%,
Nc1ccc(C(=O)Nc2ccccc2N)cc1,,10.6 µM (active)
O=c1c2ccccc2nnn1CCl,-1.7%,
Cc1ccc(C(C)c2ccc(C)c(C)c2)cc1C,-2.63%,
C=CCCCCCC,-2.01%,
CC(=O)N(O)CCCCCNC(=O)CCC(=O)N(O)CCCCCNC(=O)CCC(=O)N(O)CCCCCN,1.54% [at 34.7 µM],
FC(F)(F)C(F)(F)C(F)(F)C(F)(F)C(F)(F)C(F)(F)CCI,-2.4%,
COCCOCCOCCOCCOC,1.74%,
CCCCCCCCCC(=O)OCC,-1.9%,
Cc1ccc(C(=O)C(C)CN2CCCCC2)cc1 (stereo not drawn),-4.97%,
CCN(CCO)CCCC(C)Nc1ccnc2cc(Cl)ccc12 (stereo not drawn),-3.77%,
Cc1cc(CC(=O)O)c(C)n1-c1ccc(Cl)cc1,-2.35%,
